From PubChem
Only some compounds are listed: those with a hit (about 4% of all), similar ones and a draw of the others.
TRPM1 prom inh: inhibitors of MITF-driven TRPM1 promoter in melanoma cells; SK-MEL-5 TRPM1 promoter luciferase, 24 h; inhibition, % at 12.5 µM; 0.83% of 330,000 active;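 active = mean inhibition across replicates of 60% or more, whatever share of single replicates reaches that level; inconclusive = some that reach 60%, reason not given; inactive = mean inhibition across replicates below 60%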
Statin myotox sup: suppressors of simvastatin-induced myotoxicity in C2C12 myotubes; AID 602340; 0.78% of 330,000 active; ATP luminescence, 48 h; scaled: DMSO 0, geranylgeraniol control 100; rescue of ATP level, % at 7.49 µM;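 active = mean ATP rescue above about 67%, or every replicate alone reaching that limit, limit read from the data, passing the limit was not always enough; inconclusive = no clear call, values can overlap the other calls; inactive = mean under the limit and some replicate under it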;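 also: myotubes were challenged with 10 µM simvastatin during compound exposure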
MITF TRPM1 HTS: activators of MITF-driven TRPM1 promoter activity in SK-MEL-5 cells | SK-MEL-5 TRPM1-promoter luciferase, 24 h; % of positive control, neutral wells = 0 | AID 588334 | activation, % at 12.5 µM | 0.75% of 300,000 active;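 active = mean activation of at least 80% with every replicate also reaching 80%; inconclusive = mean reaches 80% but some replicate falls short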;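 also: 0% = neutral control wells and 100% = parthenolide positive control wells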
LMP1 NFkB inh: Epstein-Barr LMP1 NF-kappaB reporter inhibition; LMP1-induced NF-kappaB luciferase reporter cells, luminescence; inhibition, % at 12.5 µM; 0.69% of 350,000 active; AID 504558; in the data active = inhibition above about 41%; inconclusive = no clear call, values can overlap the other calls;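 also: 0% = neutral control wells and 100% = reference inhibitor control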
Wnt bcat act: activators of Wnt/beta-catenin signaling; Wnt/beta-catenin reporter cell assay, activator, plate reader; activation, % at 9.35 µM; 1.2% of 300,000 active; in the data active = activation above about 30%, passing the limit was not always enough; inconclusive = no clear call, values can overlap the other calls;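 also: 0% = neutral control wells and 100% = positive control wells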
esBAF inh: SWI/SNF esBAF complex inhibition. mouse ES cells, Bmi1-luciferase knock-in reporter, 24 h; 100% = twice the neutral-well signal. reporter increase, % at 12.5 µM. 2% of 350,000 active. AID 602393; in the data active = activation above about 40%; inconclusive = no clear call, values can overlap the other calls;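 also: 0% = median of the plate's neutral control wells and 100% = double that signal; a rise in the Bmi1 reporter signal indicates esBAF inhibition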
Active calls of the source: *; ? = inconclusive; . = no result shown.

SMILES | TRPM1 prom inh | Statin myotox sup | MITF TRPM1 HTS | LMP1 NFkB inh | Wnt bcat act | esBAF inh
CCOC(=O)c1sc(NC(=O)CCN2CCC(C)CC2)c(C(=O)OCC)c1C | -5 | . | 6 | -2 | -1 | .
Cc1cc(NS(=O)(=O)c2ccc(NC(=O)N[C@H](C(=O)O)C(C)C)cc2)no1 | 1 | . | -2 | -6 | 1 | .
Cc1ccc(-c2cc3c(N=O)c4ccccc4c-3n[nH]2)cc1 | 74* | . | -72 | 63* | . | .
O=C(CCCSc1nc(-c2ccco2)cc(C(F)(F)F)n1)NCc1cccs1 | 6 | 126* | . | -2 | -3 | 0
Cc1ccc(NC(=O)CN(C)S(=O)(=O)c2cccs2)cc1F | -44 | -3 | 45 | -24 | . | 51*
Cc1ccc(C(=O)c2c(C)oc3c2C(=O)C(=O)c2ccccc2-3)cc1 | 26 | . | -26 | 46* | . | .
CC(C)OCCCNC(=O)C1CCC(CNS(=O)(=O)c2ccccc2)CC1 (stereo not drawn) | -7 | . | 3 | 67* | -1 | .
COc1ccccc1CCCNC(=O)C1CCC(=O)N(CCCN2CCCC2=O)C1 (stereo not drawn) | 5 | 14 | -5 | -9 | 0 | -2
CC(=O)Nc1ccc(-c2ccnc3c2CC(C)(C(=O)NC(C)C)O3)cc1 (stereo not drawn) | . | 0 | . | . | 41* | -1
COc1ccc(OCc2cc(C(=O)N(C)C3CCOCC3)no2)c2ccccc12 | -8 | -38 | 16 | -9 | 13 | 38
O=C(Nc1ccc(N2CCCC2)cc1)c1ccc(Br)o1 | -73 | -22 | 84* | -15 | . | -4
O=C(N/N=C/C(Cl)=C\c1ccccc1)c1ccco1 | -45 | . | . | -13 | 57* | .
C[C@H](CO)N1C[C@H](C)[C@@H](CN(C)C(=O)C2CCOCC2)Oc2ncc(Br)cc2C1=O | . | -13 | . | -2 | 0 | -3
COCCN1Cc2cc3cc(C)ccc3nc2SC1=Nc1cccc(OC)c1 | -5 | -11 | 8 | -9 | -2 | 49*
CN(C)c1ccc(N=Nc2ccc(S(N)(=O)=O)cc2)cc1 | -71 | -13 | 67 | -34 | 42* | 4
C[C@@H]1CN([C@H](C)CO)C(=O)Cc2cc(NC(=O)CCC(F)(F)F)ccc2O[C@H]1CN(C)Cc1ccccc1 | . | 18 | . | . | . | 4
O=C(Nc1ccc(N2CCCCC2)cc1)c1ccc(F)cc1 | -27 | -22 | . | -20 | 8 | -1
O=S(=O)(C/C(=C/CO)S(=O)(=O)c1ccccc1)c1ccccc1 | 78* | -162 | . | 93* | . | -53
N#CCc1ccc(OC(=O)c2cccnc2Cl)cc1 | -74 | -9 | 70 | 1 | 39* | 60*
C=CC(=O)NC1CCCCN(C)C1=O (stereo not drawn) | . | . | . | . | -1 | .
Cn1c(SCC(=O)NC2CCCC2)nnc1-c1ccccn1 | 2 | . | -6 | -6 | -1 | .
NC(=O)c1ccsc1NC(=O)c1ccc([N+](=O)[O-])o1 | 67* | 23 | -66 | -13 | 9 | 10
CCC(C)[C@H](NC(=O)NCc1cccnc1)C(=O)OC (stereo partly drawn) | -5 | . | 11 | 52* | -1 | .
O=C(Nc1ccc(N2CCN(Cc3ccccc3F)CC2)cc1)c1ccc([N+](=O)[O-])o1 | 98* | . | -98 | -50 | -12 | .
COc1cc(NC(=O)CN2CC(c3ccccc3)CC2=O)cc(OC)c1 (stereo not drawn) | . | -3 | . | -4 | -2 | 0
SMILES | TRPM1 prom inh | Statin myotox sup | MITF TRPM1 HTS | LMP1 NFkB inh | Wnt bcat act | esBAF inh
CC(=O)c1ccc(N=Nc2ccc(N)cc2)cc1 | -18 | 10 | 15 | 11 | 34* | -39
COc1ccc(N2CCN(C(=O)c3ccc4nc(N5CCCCC5)sc4c3)CC2)cc1 | -48 | 33 | 50 | -10 | 12 | 62*
COCCNC(=O)c1cc(-c2ccc(Cl)c(Cl)c2)on1 | -43 | -6 | 45 | -6 | 8 | 52*
CCOC(=O)C1CCN(C(=O)c2cc(COc3ccc(OC)c4ccccc34)on2)CC1 | -10 | 1 | 9 | -31 | 40* | 57*
O=C(CN1C(=O)CCS(=O)(=O)c2ccccc21)Nc1ccc2c(c1)OCCO2 | -10 | 4 | 11 | 0 | . | -3
COc1cccc(CNCCNC(=O)c2nonc2N)c1 | 3 | 17 | -3 | -3 | 1 | -8
Cc1cccc(-n2ncc3c(N(CCO)CCO)ncnc32)c1 | -57 | -10 | 57 | -20 | 6 | 20
CCC(C)c1ccc(NC(=O)Nc2cccnc2)cc1 (stereo not drawn) | -108 | -42 | 111* | -31 | 20 | 61*
O=S(=O)(c1ccc(F)cc1)N1CCN(C(=S)NCCc2ccccc2)CC1 | 7 | . | -6 | 0 | 1 | .
O=C1N(c2cccc(Cl)c2)C(c2ccccc2)N2CCCN12 (stereo not drawn) | 14 | . | -17 | -2 | . | .
COc1ccc(-c2ccc3c(c2)O[C@H](CN(C)C(=O)c2ccccc2F)[C@@H](C)CN([C@H](C)CO)S3(=O)=O)cc1 | . | -21 | . | . | . | 7
Cn1cnc(C(=O)NC2CCN(C(=O)OC(C)(C)C)CC2)c1C(=O)NC1CCN(C(=O)OC(C)(C)C)CC1 | -14 | . | 12 | 3 | 1 | .
COc1cc(NC(=S)Nc2ccccn2)cc(OC)c1OC | 12 | . | 1 | 7 | -1 | .
Cc1scc(C(=O)N/N=C/c2ccc(Cl)s2)c1C | -45 | . | 44 | -24 | 58* | .
Cc1oc(C(C)(C)C)cc1C(=O)Nc1ccc(C(=O)O)cc1 | -66 | -32 | 68 | -8 | . | 76*
COc1cc(/C=C2/C(=N)N3N=C(CC(=O)N4CCOCC4)SC3=NC2=O)ccc1OCc1ccccc1F | -8 | 14 | 7 | -10 | . | 11
CC1=NOC(=O)/C1=C\c1ccc(-c2cccc(Cl)c2)o1 | 76* | 13 | -76 | -6 | . | -10
Cc1nc2sc(C(c3ccccc3)N3CC(C)OC(C)C3)c(O)n2n1 (stereo not drawn) | -6 | 2 | 5 | -50 | . | 1
COc1ccccc1-[n+]1c(C)cc(/C=C2\Sc3ccccc3N2C)cc1C | 93* | -155 | -94 | 52* | -16 | -84
C/C(=N\NC(=O)c1cccs1)c1cccnc1 | -20 | . | 18 | 6 | 5 | .
COc1ccc(NC(=O)N(C)C[C@@H]2Oc3c(NC(=O)c4nc5ccccc5s4)cccc3C(=O)N([C@@H](C)CO)C[C@H]2C)cc1 | . | . | . | . | . | 2
CC(NC(=O)NC(=O)c1ccc(Cl)cc1Cl)C1CC1 (stereo not drawn) | -31 | . | 31 | -10 | 15 | .
COC(=O)c1sccc1N/N=C/c1cccc(OC)c1O | 15 | -3 | -14 | 11 | -4 | -47
COc1ccccc1C(=O)n1nc(C)cc1C | -20 | -12 | 22 | 5 | . | -3
Cc1cccc(-c2nc(C#N)c(NC3CCCCC3)o2)c1 | -101 | -30 | 100* | -67 | . | 62*
C[C@@H]1CN(C(=O)c2cc(COc3cccc(C(F)(F)F)c3)on2)C[C@H](C)O1 | -104 | -18 | 103* | -12 | 23 | 57*
